The results in this text go back to PubChem BioAssay (Tox21).

Inconclusive results are not listed. A number with no mark means an inactive call. The call rests on the fitted dose curve; in most records, active means well fitted cell-killing curve with a large enough effect in the repeat runs; inconclusive means weak or mixed curves, or effect the other way; inactive means flat fitted curve, though single readings scatter.
On the % scale 0 is the no-effect control and ±100 the full control effect.

This experiment is described as follows: qHTS assay to identify small molecule agonists of the sonic hedgehog signaling (Shh) pathway - cell viability counter screen (AID 1259366). Further: nearly all actives have a fitted effect of over 50% in size. The note with it: NIH/3T3 Gli1-Luc viability, CellTiter-Fluor, 24 h; series mostly up to 92.4 µM; viability change, negative = cytotoxic: at the top concentration. A digest of the protocol: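 Fluorescence from CellTiter-Fluor reports live cells in this counter screen. NIH/3T3-derived Gli1-Luc reporter cells receive test compounds for 24hr at 37C; reagent goes in at 23hr.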
A general note: qHTS replaces the single test concentration by a dilution series.
For `O=c1[nH]c2ccc(Cl)cc2o1`, the “viability change, negative = cytotoxic” value was 9.33%.

Take `Cc1ccc(C(C)(C)O)cc1`: the “viability change, negative = cytotoxic” value is 0.775%.

Take `CCCC(=O)C(=O)O`: the “viability change, negative = cytotoxic” value was 0.237%.

Regarding `CC(C)=CCC1C(=O)N(c2ccccc2)N(c2ccccc2)C1=O`, the “viability change, negative = cytotoxic” value is 0.0029% [at 42.5 µM].

Take `CCOC(=O)/C=C/C(=O)OCC`: the “viability change, negative = cytotoxic” value is -2.92%.

Regarding `Cc1ccc(CO)cc1`, the “viability change, negative = cytotoxic” value was 1.98%.

Consider `O=C(OC(=O)c1ccccc1)c1ccccc1`, for which the “viability change, negative = cytotoxic” value is 3.91%.

In the case of `CC(C)=CCC/C(C)=C/CC/C(C)=C/CCC(=O)OC/C=C(\C)CCC=C(C)C`, the “viability change, negative = cytotoxic” value was 2.45% [at 42.5 µM].

Consider `O[C@@H]1CO[C@H]2[C@@H]1OC[C@@H]2O`, for which the “viability change, negative = cytotoxic” value was -1.21% [at 42.5 µM].

In the case of `CCCCC(CC)CN` (stereo not given), the “viability change, negative = cytotoxic” value is 1.36%.

Regarding `COc1cc(C(=O)NCCCCCC(=O)O)cc(OC)c1OC`, the “viability change, negative = cytotoxic” value was 2.42% [at 42.5 µM].

For the compound `CC(CCC(=O)O)C(=O)O` (stereo not given), the “viability change, negative = cytotoxic” value was 8%.

As for `CCC1NC(=O)c2cc(S(N)(=O)=O)c(Cl)cc2N1` (stereo not given), the “viability change, negative = cytotoxic” value was -3.15% [at 42.5 µM].

In the case of `O=C1NCCN1CCO`, the “viability change, negative = cytotoxic” value is 0.33%.

On to `C1COC1`, for which the “viability change, negative = cytotoxic” value was -1.32%.

Take `CCn1cc(C(=O)O)c(=O)c2cc(F)c(N3CCNCC3)cc21`: the “viability change, negative = cytotoxic” value was 2.56% [at 42.5 µM].

For the compound `CO[C@]1(NC(=O)CSC(F)F)C(=O)N2C(C(=O)O)=C(CSc3nnnn3CCO)CO[C@H]21`, the “viability change, negative = cytotoxic” value is 0.49% [at 42.5 µM].

For `O=C(O)CCCCCCCCCCCBr`, the “viability change, negative = cytotoxic” value was -3.5%.

On to `CCC(=O)OC`, for which the “viability change, negative = cytotoxic” value was 4.99%.

For the compound `CCC(C)(C)OC`, the “viability change, negative = cytotoxic” value is -0.143%.

Turning to `CC(C)=CC(=O)C=C(C)C`, the “viability change, negative = cytotoxic” value was -1.34%.

As to `CC(=O)OCC(=O)NCCCOc1cccc(CN2CCCCC2)c1`, the “viability change, negative = cytotoxic” value was 5.02% [at 42.5 µM].

Turning to `CCCCCCCCCI`, the “viability change, negative = cytotoxic” value is -0.352%.

For the compound `CCc1ccccc1`, the “viability change, negative = cytotoxic” value is 2.92%.

On to `Cc1ccccc1S`, for which the “viability change, negative = cytotoxic” value is 10.9% [at 42.5 µM].

As for `Cc1cscn1`, the “viability change, negative = cytotoxic” value is -0.0322%.

As for `N#CCc1ccc(Cl)cc1Cl`, the “viability change, negative = cytotoxic” value is 0.209%.

Consider `CCCCCC[C@@H](O)C/C=C\CCCCCCCC(=O)O`, for which the “viability change, negative = cytotoxic” value is 13.2%.

Consider `Cc1cc(C)c(N)cc1C`, for which the “viability change, negative = cytotoxic” value was 2.14%.

For the compound `C=CC(C)(CCC=C(C)C)OC(=O)CC(C)C` (stereo not given), the “viability change, negative = cytotoxic” value is -0.675%.
